± gives the standard deviation of the averaged measurements.
The compounds below were run on MDAMB436 (assay: cell proliferation (confluence) relative to DMSO control; higher = less growth inhibition). Conditions: 5 uM; 6 d.
Procedure: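 Epigenetic chemical probe screen: 15 TNBC cell lines, 500 cells per well in 384-well plates, treated with 5 uM of each of 36 SGC probes for 6 d. Confluency was imaged by IncuCyte ZOOM and normalised to DMSO control wells. Four replicate wells per compound.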

SMILES | cell proliferation [%]
c1ccc([C@@H]2C[C@H]2NC2CCNCC2)cc1 | 93.8 ± 3.3
O=C(O)CNC(=O)c1c(O)c2ccccc2n(Cc2ccccc2)c1=O | 96.4 ± 0.42
COc1cc(C(=O)N2CC[C@@H](O)[C@@H](N)C2)cc2nc(-c3cc4ccccc4n3CC3CC3)n(C)c12 | 76.4 ± 6.2
